system: HEK293 WT BDD-FVIII-Gluc; experiment: secreted FVIII-Gluc luciferase Z-score vs DMSO control; higher = more FVIII-Gluc secretion; details: 5 µM
Procedure: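 Natural plant-compound library (480 compounds, ST catalogue IDs) screened on HEK293 cells stably expressing WT BDD-FVIII-Gaussia luciferase fusion at 5 µM. Secreted Gluc activity in the medium is given as a Z-score relative to DMSO controls.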

SMILES | secreted FVIII-Gluc luciferase Z-score
COc1cccc2oc(-c3ccc(O)cc3)cc(=O)c12 | 1.3
COc1cc2cc(Oc3ccc4ccc(=O)oc4c3)c(=O)oc2cc1OC(C)=O | 0.744
CC(C)CC(NC(=O)C(NC(=O)NC(Cc1ccccc1)C(=O)O)C1CCN=C(N)N1)C(=O)NC(C=O)Cc1ccccc1 (stereo not drawn) | 0.979
COc1cc2c(C(=O)c3ccccc3)c3c4c(cc(OC)c(OC)c4c2cc1OC)CCN3C | -1.18
COc1cc2oc(=O)cc(C)c2cc1OC | 0.58
OC[C@@H]1OC(O)[C@@H](O)[C@H](O)[C@H]1O[C@H]1O[C@H](CO)[C@@H](O)[C@H](O)[C@H]1O (stereo partly drawn) | 0.204
COc1cc2cc(Oc3ccc4ccc(=O)oc4c3)c(=O)oc2cc1O | 0.379
COc1c(C)c2c(c(O)c1C/C=C(\C)CCC(=O)O)C(=O)OC2 | -4.24
COc1ccc2c(=O)c(-c3ccccc3)coc2c1 | 1.15
O=C1C[C@@H]2[C@@H](CO)[C@H](O)C[C@@H]2O1 | 0.258
CC1(C)[C@@H]2CC[C@@]1(C)C(=O)C2 | 0.363
C/C(=C\CNc1ncnc2nc[nH]c12)CO | 0.549
Cn1c(=O)c2c(ncn2C)n(C)c1=O | -0.0716
O=c1cc(-c2cccc(O)c2O)oc2ccccc12 | -0.852
O=C(O)c1cc(O)c2c(c1)[C@@H]([C@H]1c3cc(C(=O)O)cc(O)c3C(=O)c3c(O[C@@H]4O[C@H](CO)[C@@H](O)[C@H](O)[C@H]4O)cccc31)c1cccc(O[C@@H]3O[C@H](CO)[C@@H](O)[C@H](O)[C@H]3O)c1C2=O | 0.274
CC1=C(/C=C/C(C)=C/C=C/C(C)=C/C(=O)O)C(C)(C)CCC1 | -0.377
COc1ccc([C@@H]2CC(=O)c3c(O)cc(O)cc3O2)cc1O | 0.825
COc1c(O)cc2oc3cc(O)c(CC=C(C)C)c(O)c3c(=O)c2c1CC=C(C)C | 0.316
COc1ccc(OC)c(C2Nc3ccccc3NC3=C2C(=O)CC(C)(C)C3)c1Br (stereo not drawn) | 0.0362

SMILES | secreted FVIII-Gluc luciferase Z-score
C[C@H](CCC(=O)O)[C@H]1CC[C@H]2[C@@H]3[C@H](O)C[C@@H]4C[C@H](O)CC[C@]4(C)[C@H]3C[C@H](O)[C@]12C | -0.337
NCCC(=O)N[C@@H](Cc1cnc[nH]1)C(=O)O | -1.31
N=C(N=C(N)N)N1CCOCC1 | 0.384
O=c1oc2c(O)c(O)cc3c(=O)oc4c(O)c(O)cc1c4c23 | 0.53
COc1cc2oc(-c3ccccc3)cc(=O)c2cc1O | 0.564
COc1cc([C@@H]2c3cc4c(cc3C(OC3OC5COC(C)OC5C(O)C3O)C3COC(=O)[C@@H]32)OCO4)cc(OC)c1O (stereo partly drawn) | -6.37
C/C1=C\CC(OC(=O)c2ccc(O)cc2)/C(C)=C/C(O)C(C)(C)CCC1 (stereo not drawn) | -0.0859
Nc1nc2c(ncn2[C@@H]2O[C@H](CO)[C@@H](O)[C@H]2O)c(=O)[nH]1 | 1.04
O=c1cc(CO)occ1O | 0.0386
CC(=O)Nc1nc2nc[nH]c2c(=O)[nH]1 | 0.475
CC(=O)N1C=C(C2CCCCN2)CCC1 (stereo not drawn) | 0.76
CC1CC2(C)Oc3ccccc3C3OCC1(COC(=O)Nc1ccccc1)C(C)C32 (stereo not drawn) | -0.945
CCC12CCCN3CCc4c(n(c5ccccc45)C(O)(C(=O)OC)C1)C32 (stereo not drawn) | 0.301
Cc1ncc(CO)c(C=O)c1O | 1.01
CC[C@H](/C=C/[C@@H](C)[C@H]1CC[C@H]2[C@@H]3CC=C4C[C@@H](O)CC[C@]4(C)[C@H]3CC[C@]12C)C(C)C | 0.586
COc1ccc(-c2coc3ccc(OC4OC(COC(C)=O)C(OC(C)=O)C(OC(C)=O)C4OC(C)=O)c(OC(C)=O)c3c2=O)cc1 (stereo not drawn) | -0.543
CC1=CC(=O)C2CC1C2(C)C (stereo not drawn) | 0.115
COc1ccc(-c2coc3cc(O)cc(O)c3c2=O)cc1 | 0.185
O=c1[nH]c(=O)c2ncn([C@@H]3O[C@H](CO)[C@@H](O)[C@H]3O)c2[nH]1 | 0.541

— the supplement of paper PMC12024529
